Assay [1] is described as follows: ATG_CMV_CIS: Attagene CIS-FACTORIAL HepG2 Assay for human CMV (Internal Marker) (AID 2282928).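 Also: endpoint acts as a background internal control marker rather than a target.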 The conditions noted are these: HepG2 CMV promoter reporter, transcription factor profiling; actives raise or lower the signal. A digest of the protocol: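 Endogenous transcription factor activity read in HepG2 via transfected cis-promoter reporter units. After 24 h dosing, reporter mRNA measured by RT-PCR/capillary electrophoresis; gain or loss of signal fit relative to DMSO.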

Assay [2] can be described thus: ATG_DR4_LXR_CIS: Attagene CIS-FACTORIAL HepG2 Assay for human Liver X Receptor (LXR), DR4 submotif (AID 2282929). The note with it: HepG2 Attagene DR4 cis-reporter, mRNA transcription; actives raise or lower the signal. In a few lines: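 After transient transfection with multiplexed cis-promoter reporter units, HepG2 cells received test chemicals for 24 h. Reporter mRNA induction, detected by fluorescence after RT-PCR and capillary electrophoresis, was scored relative to DMSO.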

Assay [3] is described as follows: ATG_AP_2_CIS: Attagene CIS-FACTORIAL HepG2 Assay for human Activator Protein 2 (AP-2) (AID 2282932). The conditions noted are these: HepG2 AP-2 cis-reporter, Attagene transcription factor profiling; actives raise or lower the signal. In a few lines: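 HepG2, transient MRTU transfection, cis-regulated reporters; 24 h compound exposure; RNA isolated, RT-PCR, 6-FAM labelling, HpaI digest, CE fluorescence. DMSO = negative control/baseline, bidirectional fit.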

Assay [4] concerns the target Transcription factor E2F1 (Homo sapiens) (UniProt Q01094). Kind of assay: ATG_E2F_CIS: Attagene CIS-FACTORIAL HepG2 Assay for human E2F Transcription Factor 1 (AID 2282935). The note with it: HepG2 Attagene cis-reporter, E2F reporter RNA transcripts; actives raise or lower the signal. A digest of the protocol:
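Cis-element reporter mRNA induction in transiently transfected HepG2, 24 h exposure. Activity fitted in both directions relative to DMSO negative control.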

The nature of assay [5]: ATG_M_61_CIS: Attagene CIS-FACTORIAL HepG2 Assay for M61 Transcription Factor (Internal Marker) (AID 2282937). The conditions noted are these: HepG2 Attagene CIS-FACTORIAL M61 internal marker reporter; actives raise or lower the signal. In a few lines:
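Using transiently transfected HepG2 liver cells, reporter transcript levels were assessed 24 h post-dosing by RT-PCR and capillary electrophoresis. Changes in either direction were fitted relative to DMSO controls.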

The nature of assay [6]: ATG_EGR_CIS: Attagene CIS-FACTORIAL HepG2 Assay for human Early Growth Response 1 (EGR1) (AID 2282938). The conditions noted are these: HepG2 Attagene CIS-FACTORIAL EGR reporter mRNA; actives raise or lower the signal. A digest of the protocol:
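Fluorescent capillary-electrophoresis signal of reporter cDNA fragments serves as read-out. HepG2 cells bear transiently transfected cis-promoter reporter units and are exposed 24 h; gain- or loss-of-signal is fitted against DMSO.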

Assay [7] is described as follows: ATG_Ets_CIS: Attagene CIS-FACTORIAL HepG2 Assay for human Erythroblast Transformation Specific (ETS) (AID 2282941). The conditions noted are these: HepG2 ETS cis-reporter transcription, actives raise or lower the signal. In a few lines:
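Steps: transfect HepG2 with multiple reporter units; treat compound 24 h; isolate RNA, DNase-treat, reverse-transcribe; PCR-amplify, label with 6-FAM, digest with HpaI; separate by capillary electrophoresis. Activity fitted both directions versus DMSO.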

Assay [8] addresses Hepatocyte nuclear factor 3-beta (Homo sapiens) (UniProt Q9Y261). Kind of assay: ATG_FoxA2_CIS: Attagene CIS-FACTORIAL HepG2 Assay for human Forkhead box A2 (FOXA2) (AID 2282942). The note with it: HepG2 cis-reporter transcription factor activity, 24 h; actives raise or lower the signal. In a few lines: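 Fluorescence signal of reporter cDNA fragments, separated by capillary electrophoresis, reflects endogenous transcription factor activity in transfected HepG2 after 24 h. Both increases and decreases fitted against DMSO.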

Assay [9] can be described thus: ATG_FoxO_CIS: Attagene CIS-FACTORIAL HepG2 Assay for human Forkhead box O (FoxO) (AID 2282943). The note with it: HepG2 Attagene cis-reporter, FoxO element, mRNA; actives raise or lower the signal. A digest of the protocol: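 Human hepatoma HepG2 cells carry transiently introduced reporter transcription units controlled by cis promoter elements. Chemical treatment lasted 24 h, and mRNA signal was compared with DMSO.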

Assay [10] in a line: ATG_GATA_CIS: Attagene CIS-FACTORIAL HepG2 Assay for human GATA Binding Protein (AID 2282944). The conditions noted are these: HepG2 GATA cis-element reporter, Attagene multiplex mRNA; actives raise or lower the signal. In a few lines: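 Measures endogenous transcription factor-driven reporter mRNA in HepG2 cells transiently carrying cis-regulated constructs. 24 h dosing; RNA via oligo(dT) reverse transcription, PCR, HpaI digestion, capillary electrophoresis; fitted relative to DMSO.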

A short description of assay [11]: ATG_ISRE_CIS: Attagene CIS-FACTORIAL HepG2 Assay for human Interferon Regulatory Factor 1 (IRF1) binding to an Interferon-Stimulated Response Element (ISRE) (AID 2282948). The note with it: HepG2 ISRE cis-reporter (Attagene), mRNA transcription readout; actives raise or lower the signal. A digest of the protocol: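 Transfected HepG2 (multiple reporter transcription units, cis elements) dosed 24 h. RNA → oligo(dT) RT → PCR → 6-FAM primer extension → HpaI → CE. DMSO = negative control/baseline.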

The nature of assay [12]: ATG_M_32_CIS: Attagene CIS-FACTORIAL HepG2 Assay for M32 Transcription Factor (Internal Marker) (AID 2282949).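 Also: background control marker of the multiplexed CIS panel rather than a real target.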 The note with it: HepG2 Attagene cis-factorial M32 reporter, mRNA; actives raise or lower the signal. In a few lines:
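Fluorescent capillary electrophoresis peaks of HpaI-digested, FAM-labelled RT-PCR reporter products give the signal. Source: transiently transfected human liver HepG2 cells, 24 h after chemical dosing; bidirectional fitting against DMSO.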

Assay [13] in a line: ATG_MRE_CIS: Attagene CIS-FACTORIAL HepG2 Assay for human Metal Responsive Element (MRE) (AID 2282954). The conditions noted are these: HepG2 MRE cis-reporter transcription, Attagene multiplex; actives raise or lower the signal. A digest of the protocol:
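Transient MRTU transfection of HepG2 (FuGene 6); 24 h dosing; total RNA → oligo(dT) RT, PCR, 6-FAM primer extension, HpaI cut, CE. Bidirectional fit vs DMSO.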

The target in assay [14] is Paired box protein Pax-6 (Homo sapiens) (UniProt P26367). Kind of assay: ATG_Pax6_CIS: Attagene CIS-FACTORIAL HepG2 Assay for human Paired Box 6 (PAX6) (AID 2282956). The conditions noted are these: HepG2 CIS-FACTORIAL PAX6 reporter transcription, RNA readout; actives raise or lower the signal. In a few lines:
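Transient MRTU transfection of HepG2 → compound exposure 24 h → TriZol RNA, oligo(dT) RT → PCR, 6-FAM primer extension, HpaI cut → capillary electrophoresis; activity fitted both directions against DMSO.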

The nature of assay [15]: ATG_PXRE_CIS: Attagene CIS-FACTORIAL HepG2 Assay for human Pregnane X Receptor Element (PXRE) (AID 2282957). The note with it: HepG2 Attagene CIS-FACTORIAL PXRE reporter, mRNA; actives raise or lower the signal. In a few lines:
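Cis-element reporter mRNA in human hepatoma HepG2 cells is measured 24 h post-dosing by RT-PCR, primer-extension labeling and capillary electrophoresis; gain or loss of signal is fitted relative to DMSO.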

The nature of assay [16]: ATG_Sox_CIS: Attagene CIS-FACTORIAL HepG2 Assay for human SRY-box transcription factor (SOX) (AID 2282960). The note with it: HepG2 Attagene cis-factorial SOX reporter, mRNA; actives raise or lower the signal. A digest of the protocol: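 Using transiently transfected HepG2 cells, reporter transcription driven by cis elements was assessed 24 h after dosing. Signal was fluorescence of capillary-separated RT-PCR products, with DMSO defining baseline activity.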

The nature of assay [17]: ATG_SREBP_CIS: Attagene CIS-FACTORIAL HepG2 Assay for human Sterol Regulatory Element Binding (SREBP) (AID 2282962). The note with it: HepG2 Attagene cis-factorial SREBP reporter, mRNA; actives raise or lower the signal. In a few lines: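 Transfected HepG2 (cis-regulated reporter library, endogenous TFs) → compound 24 h → total RNA → oligo(dT) RT → reporter-specific PCR → FAM primer extension, HpaI cut → CE fluorescence. Fit bidirectional vs DMSO.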

Assay [18] in a line: ATG_TCF_b_cat_CIS: Attagene CIS-FACTORIAL HepG2 Assay for human T-Cell-Factor with beta-catenin (TCF/b-cat) (AID 2282965). The note with it: HepG2 TCF/beta-catenin cis-reporter transcription, actives raise or lower the signal. In a few lines: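 Measured: reporter mRNA in HepG2 transiently transfected with cis-promoter reporter units, 24 h after chemical addition. Fitting was bidirectional, DMSO as negative control.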

Assay [19] can be described thus: ATG_TAL_CIS: Attagene CIS-FACTORIAL HepG2 Assay for human TAL Basal Promoter (AID 2282966).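 Also: background control endpoint measuring basal TAL promoter reporter mRNA not a specific factor.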 The note with it: HepG2 Attagene cis-factorial TAL promoter reporter; actives raise or lower the signal. In a few lines:
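In this cell-based multiplex, HepG2 liver cells bearing cis-promoter reporter constructs are dosed for 24 hours. Total RNA is reverse-transcribed and amplified, labelled fragments are sized by capillary electrophoresis, and signal changes are fitted bidirectionally versus DMSO.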

A short description of assay [20]: ATG_TGFb_CIS: Attagene CIS-FACTORIAL HepG2 Assay for human Transforming Growth Factor (TGF) (AID 2282967). The conditions noted are these: HepG2 Attagene CIS TGFb reporter, mRNA transcription; actives raise or lower the signal. A digest of the protocol: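 After a 24-hour incubation with compound, transfected HepG2 cells were lysed for RNA; reporter cDNA was amplified, fluorescently end-labeled and separated by CE. DMSO served as baseline for bidirectional fits.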

The structures appear in SMILES notation. Calls of active or inactive are those of the source. The calls were made as follows: active = hit-call score of the fitted dose curve at least 0.9, where 1 is the maximum; inactive = score below 0.9.

This passage reports outcome and AC50 results from PubChem BioAssay (EPA / NIEHS).

One may read the AC50 as the concentration giving half of the maximal activity seen.

Chain of Paired box protein Pax-6 (Homo sapiens) (P26367 whole entry, looked up): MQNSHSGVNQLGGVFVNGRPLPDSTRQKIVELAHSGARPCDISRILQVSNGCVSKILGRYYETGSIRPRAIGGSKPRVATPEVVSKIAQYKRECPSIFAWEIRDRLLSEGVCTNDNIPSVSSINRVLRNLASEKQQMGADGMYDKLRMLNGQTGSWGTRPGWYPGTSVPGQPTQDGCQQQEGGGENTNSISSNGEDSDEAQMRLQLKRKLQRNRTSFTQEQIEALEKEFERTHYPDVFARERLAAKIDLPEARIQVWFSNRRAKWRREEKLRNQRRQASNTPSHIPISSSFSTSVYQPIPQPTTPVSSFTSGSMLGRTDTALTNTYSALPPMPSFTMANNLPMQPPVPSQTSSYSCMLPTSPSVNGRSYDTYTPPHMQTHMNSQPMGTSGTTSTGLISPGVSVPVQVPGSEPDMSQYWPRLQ
Chain of Transcription factor E2F1 (Homo sapiens) (Q01094 whole entry, looked up): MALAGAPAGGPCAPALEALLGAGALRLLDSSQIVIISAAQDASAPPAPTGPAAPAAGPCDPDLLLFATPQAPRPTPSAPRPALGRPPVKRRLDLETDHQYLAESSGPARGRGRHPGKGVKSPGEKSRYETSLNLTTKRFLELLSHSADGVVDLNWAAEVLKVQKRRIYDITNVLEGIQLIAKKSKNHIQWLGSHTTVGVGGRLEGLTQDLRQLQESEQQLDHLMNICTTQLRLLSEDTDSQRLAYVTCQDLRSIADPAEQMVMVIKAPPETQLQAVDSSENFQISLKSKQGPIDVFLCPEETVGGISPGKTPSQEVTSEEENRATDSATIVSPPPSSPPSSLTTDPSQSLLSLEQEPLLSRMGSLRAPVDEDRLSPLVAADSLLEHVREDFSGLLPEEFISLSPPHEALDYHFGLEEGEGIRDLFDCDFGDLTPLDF
Chain of Hepatocyte nuclear factor 3-beta (Homo sapiens) (Q9Y261 whole entry, looked up, the tested form may be a part): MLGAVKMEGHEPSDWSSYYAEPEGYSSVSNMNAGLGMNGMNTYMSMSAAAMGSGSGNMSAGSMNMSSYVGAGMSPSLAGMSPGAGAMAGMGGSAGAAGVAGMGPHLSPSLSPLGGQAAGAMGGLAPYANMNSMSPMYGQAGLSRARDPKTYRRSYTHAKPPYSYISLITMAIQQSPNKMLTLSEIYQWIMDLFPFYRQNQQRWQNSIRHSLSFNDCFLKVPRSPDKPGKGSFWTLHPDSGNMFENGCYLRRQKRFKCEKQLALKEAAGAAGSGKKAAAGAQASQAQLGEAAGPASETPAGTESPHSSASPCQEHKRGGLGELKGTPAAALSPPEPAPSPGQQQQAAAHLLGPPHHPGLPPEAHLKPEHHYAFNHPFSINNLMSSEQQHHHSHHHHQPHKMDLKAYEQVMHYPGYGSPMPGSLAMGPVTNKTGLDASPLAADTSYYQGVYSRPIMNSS

Take `N#CCNCC#N`: the compound was called inactive in assay [1], in assay [2], in assay [3], in assay [4], in assay [5] and in assay [6]. Besides, the outcome in assay [7], in assay [8], in assay [9], in assay [10], in assay [11] and in assay [12] was inactive. Besides, the compound was classed as inactive in [13], in [14], in assay [15], in [16], in assay [17] and in assay [18]. Further, the compound was classed as inactive in assay [19] and in assay [20].
On to `Cl/C=C\CCl`, for which the compound was called inactive in assay [1], in assay [2], in assay [3], in [4], in assay [5] and in [6]. Further, the outcome in assay [7], in assay [8], in assay [9], in assay [10], in assay [11] and in assay [12] was inactive. For the same compound, the compound was classed as inactive in assay [13], in assay [14], in assay [15], in assay [16], in [17] and in assay [18]. Also, the result in assay [19] and in assay [20] was inactive.
As to `CCC(Br)(CC)C(=O)NC(N)=O`, the outcome in [1], in assay [2], in assay [3], in assay [4], in assay [5] and in assay [6] was inactive. The compound was classed as inactive in [7], in assay [8], in [9], in [10], in assay [11] and in assay [12]. The compound was called inactive in [13], in assay [14], in [16], in assay [17], in [18] and in assay [19]. For the same compound, in assay [20], the result was inactive. Further, in assay [15], the AC50 was 48.5 µM (active).
In the case of `COC(C)(C)CCC[C@H](C)C/C=C/C(C)=C/C(=O)OC(C)C`, the AC50 in assay [1] is 100 µM (active); in assay [2], 72.9 µM (active); in assay [6], 82.3 µM (active); in assay [13], 36.6 µM (active); in assay [14], 100 µM (active); in assay [15], 1.43 µM (active). Also, the outcome in assay [3], in [4], in [5], in assay [7], in assay [8] and in assay [9] was inactive. The result in assay [10], in [11], in [12], in [16], in assay [17] and in [18] was inactive. The compound was called inactive in assay [19] and in assay [20].
